# From the supplement of paper PMC8728848
# This is one part of a sample in which the strongest signals are shown more often than they occur.
# What was measured:
# Test in all cases: glycan array binding signal (z-score within array); higher = stronger binding
# Details in all cases: glycan notation: IUPAC condensed, linker removed
# [1] = target: Fuc(a1-2)Gal(b1-3)GlcNAc(b1-2)Man(a1-3)[Fuc(a1-2)Gal(b1-3)GlcNAc(b1-2)Man(a1-6)]Man(b1-4)GlcNAc(b1-4)GlcNAc
# Summary of the method: (§1)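 Arrays were curated from the Consortium for Functional Glycomics database, 3228 in total, and kept only where the protein sequence was available. Binding is expressed as a within-array Z-score. This score was averaged across arrays of the same protein sequence at different concentrations or buffers and across linkers, and negative values can be read as non-binding.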
# [2] = target: Fuc(a1-2)Gal(b1-3)GlcNAc(b1-3)[Fuc(a1-2)Gal(b1-3)GlcNAc(b1-6)]GalNAc
# Summary of the method: as §1
# [3] = target: Fuc(a1-2)Gal(b1-4)GlcNAc(b1-3)Gal(b1-4)GlcNAc
# Summary of the method: as §1
# [4] = target: Fuc(a1-2)Gal(b1-4)GlcNAc6S
# Summary of the method: as §1
# [5] = target: Fuc(a1-2)Gal3S(b1-4)GlcNAc
# Summary of the method: as §1
# [6] = target: Fuc(a1-2)[Gal(a1-3)]Gal(b1-3)GalNAc(b1-3)Gal(a1-4)Gal(b1-4)Glc
# Summary of the method: as §1
# [7] = target: Fuc(a1-2)[Gal(a1-3)]Gal(b1-3)GlcNAc(b1-2)Man(a1-3)[Fuc(a1-2)[Gal(a1-3)]Gal(b1-3)GlcNAc(b1-2)Man(a1-6)]Man(b1-4)GlcNAc(b1-4)[Fuc(a1-6)]GlcNAc
# Summary of the method: as §1
# [8] = target: Fuc(a1-2)[GalNAc(a1-3)]Gal(b1-4)GlcNAc(b1-3)Gal(b1-4)GlcNAc(b1-3)Gal(b1-4)GlcNAc
# Summary of the method: as §1
# [9] = target: Fuc(a1-3)[Gal3S(b1-4)]Glc
# Summary of the method: as §1
# [10] = target: Gal(a1-3)Gal(b1-3)[Fuc(a1-4)]GlcNAc(b1-2)Man(a1-3)[Gal(a1-3)Gal(b1-3)[Fuc(a1-4)]GlcNAc(b1-2)Man(a1-6)]Man(b1-4)GlcNAc(b1-4)GlcNAc
# Summary of the method: as §1
# [11] = target: Gal(a1-3)Gal(b1-4)[Fuc(a1-3)]GlcNAc
# Summary of the method: as §1
# [12] = target: Gal(a1-3)Gal(b1-4)[Fuc(a1-3)]GlcNAc(b1-2)Man(a1-3)[Gal(a1-3)Gal(b1-4)[Fuc(a1-3)]GlcNAc(b1-2)Man(a1-6)]Man(b1-4)GlcNAc(b1-4)GlcNAc
# Summary of the method: as §1
# [13] = target: Gal(b1-3)GalNAc(b1-3)Gal(a1-4)Gal(b1-4)Glc
# Summary of the method: as §1
# [14] = target: Gal(b1-3)GlcNAc(b1-3)Gal(b1-4)GlcNAc(b1-3)Gal(b1-4)GlcNAc(b1-2)[Gal(b1-3)GlcNAc(b1-3)Gal(b1-4)GlcNAc(b1-3)Gal(b1-4)GlcNAc(b1-6)]Man(a1-6)[Gal(b1-3)GlcNAc(b1-3)Gal(b1-4)GlcNAc(b1-3)Gal(b1-4)GlcNAc(b1-2)Man(a1-3)]Man(b1-4)GlcNAc(b1-4)[Fuc(a1-6)]GlcNAc
# Summary of the method: as §1
# [15] = target: Gal(b1-4)GlcNAc(b1-2)Man(a1-6)Man(b1-4)GlcNAc(b1-4)GlcNAc
# Summary of the method: as §1
# [16] = target: Gal(b1-4)GlcNAc(b1-3)Gal(b1-4)GlcNAc(b1-3)Gal(b1-4)GlcNAc(b1-2)Man(a1-3)[Gal(b1-4)GlcNAc(b1-3)Gal(b1-4)GlcNAc(b1-3)Gal(b1-4)GlcNAc(b1-2)Man(a1-6)]Man(b1-4)GlcNAc(b1-4)[Fuc(a1-6)]GlcNAc
# Summary of the method: as §1
# [17] = target: Gal(b1-4)GlcNAc(b1-3)Gal(b1-4)GlcNAc(b1-3)Gal(b1-4)GlcNAc(b1-2)[Gal(b1-4)GlcNAc(b1-3)Gal(b1-4)GlcNAc(b1-3)Gal(b1-4)GlcNAc(b1-6)]Man(a1-6)[Gal(b1-4)GlcNAc(b1-3)Gal(b1-4)GlcNAc(b1-3)Gal(b1-4)GlcNAc(b1-2)Man(a1-3)]Man(b1-4)GlcNAc(b1-4)[Fuc(a1-6)]GlcNAc
# Summary of the method: as §1
# [18] = target: Gal(b1-4)GlcNAc(b1-3)Gal(b1-4)GlcNAc(b1-3)Gal(b1-4)GlcNAc(b1-3)Gal(b1-4)GlcNAc(b1-2)Man(a1-3)[Gal(b1-4)GlcNAc(b1-3)Gal(b1-4)GlcNAc(b1-3)Gal(b1-4)GlcNAc(b1-3)Gal(b1-4)GlcNAc(b1-2)Man(a1-6)]Man(b1-4)GlcNAc(b1-4)[Fuc(a1-6)]GlcNAc
# Summary of the method: as §1
# [19] = target: Gal(b1-4)GlcNAc(b1-3)Gal(b1-4)GlcNAc(b1-3)Gal(b1-4)GlcNAc(b1-3)Gal(b1-4)GlcNAc(b1-2)[Gal(b1-4)GlcNAc(b1-3)Gal(b1-4)GlcNAc(b1-3)Gal(b1-4)GlcNAc(b1-3)Gal(b1-4)GlcNAc(b1-6)]Man(a1-6)[Gal(b1-4)GlcNAc(b1-3)Gal(b1-4)GlcNAc(b1-3)Gal(b1-4)GlcNAc(b1-3)Gal(b1-4)GlcNAc(b1-2)Man(a1-3)]Man(b1-4)GlcNAc(b1-4)[Fuc(a1-6)]GlcNAc
# Summary of the method: as §1
# [20] = target: Gal(b1-4)GlcNAc(b1-3)Gal(b1-4)GlcNAc(b1-3)Gal(b1-4)GlcNAc(b1-3)Gal(b1-4)GlcNAc(b1-3)Gal(b1-4)GlcNAc(b1-2)Man(a1-3)[Gal(b1-4)GlcNAc(b1-3)Gal(b1-4)GlcNAc(b1-3)Gal(b1-4)GlcNAc(b1-3)Gal(b1-4)GlcNAc(b1-3)Gal(b1-4)GlcNAc(b1-2)Man(a1-6)]Man(b1-4)GlcNAc(b1-4)[Fuc(a1-6)]GlcNAc
# Summary of the method: as §1
# [21] = target: Gal(b1-4)GlcNAc(b1-3)Gal(b1-4)GlcNAc(b1-3)[Gal(b1-4)GlcNAc(b1-3)Gal(b1-4)GlcNAc(b1-6)]GalNAc
# Summary of the method: as §1
# [22] = target: Gal(b1-4)GlcNAc(b1-6)GalNAc
# Summary of the method: as §1
# Gal3S(b1-3)GalNAc = target: Gal3S(b1-3)GalNAc
# Summary of the method: as §1
# Gal6S(b1-4)GlcNAc6S = target: Gal6S(b1-4)GlcNAc6S
# Summary of the method: as §1
# [23] = target: GalNAc(b1-4)GlcNAc(b1-3)GalNAc(b1-4)GlcNAc
# Summary of the method: as §1
# GlcA(b1-3)GlcNAc = target: GlcA(b1-3)GlcNAc
# Summary of the method: as §1
# [24] = target: GlcNAc(a1-3)Gal(b1-4)GlcNAc
# Summary of the method: as §1
# [25] = target: GlcNAc(b1-2)Man(a1-3)[GlcNAc(b1-4)][GlcNAc(b1-2)Man(a1-6)]Man(b1-4)GlcNAc(b1-4)[Fuc(a1-6)]GlcNAc
# Summary of the method: as §1
# [26] = target: GlcNAc(b1-2)[GlcNAc(b1-6)]Man(a1-6)[GlcNAc(b1-2)Man(a1-3)]Man(b1-4)GlcNAc(b1-4)[Fuc(a1-6)]GlcNAc
# Summary of the method: as §1
# [27] = target: GlcNAc(b1-3)Gal(b1-4)GlcNAc(b1-3)Gal(b1-4)GlcNAc(b1-2)[GlcNAc(b1-3)Gal(b1-4)GlcNAc(b1-3)Gal(b1-4)GlcNAc(b1-6)]Man(a1-6)[GlcNAc(b1-3)Gal(b1-4)GlcNAc(b1-3)Gal(b1-4)GlcNAc(b1-2)Man(a1-3)]Man(b1-4)GlcNAc(b1-4)[Fuc(a1-6)]GlcNAc
# Summary of the method: as §1
binder,measurement,setting,value
"Erv41-EDTA (Saccharomyces cerevisiae), Q04651 (protein) MKFLVNVALVFMVVYISYIYAAAPEHHHHHHDYDIPTTENLYFQGAMGYIDQQYVVDSQVRDTVQINMDIYVNTKCDWLQINVRDQTMDRKLVLEELQLEEMPFFIPYDTKVNDINEIITPELDEILGEAIPAEFREKLDTRSFFDESDPNKAHLPEFNGCHVFGSIPVNRVSGELQITAKSLGYVASRKAPLEELKFNHVINEFSFGDFYPYIDNPLDNTAQFNQDEPLTTYVYYTSVVPTLFKKLGAEVDTNQYSVNDYRYLYKDVAAKGDKMPGIFFKYNFEPLSIVVSDVRL",glycan array binding signal (z-score),[1],0.618
same,glycan array binding signal (z-score),[2],2.18
same,glycan array binding signal (z-score),[3],-0.317
same,glycan array binding signal (z-score),[4],0.642
same,glycan array binding signal (z-score),[5],-0.093
same,glycan array binding signal (z-score),[6],-0.396
same,glycan array binding signal (z-score),[7],0.605
same,glycan array binding signal (z-score),[8],0.784
same,glycan array binding signal (z-score),[9],-0.042
same,glycan array binding signal (z-score),[10],-0.414
same,glycan array binding signal (z-score),[11],-0.74
same,glycan array binding signal (z-score),[12],2.1
same,glycan array binding signal (z-score),[13],1.08
same,glycan array binding signal (z-score),[14],1.31
same,glycan array binding signal (z-score),[15],-0.604
same,glycan array binding signal (z-score),[16],1.64
same,glycan array binding signal (z-score),[17],2.65
same,glycan array binding signal (z-score),[18],2.2
same,glycan array binding signal (z-score),[19],2.63
same,glycan array binding signal (z-score),[20],3.41
same,glycan array binding signal (z-score),[21],1.32
same,glycan array binding signal (z-score),[22],1.98
same,glycan array binding signal (z-score),Gal3S(b1-3)GalNAc,0.809
same,glycan array binding signal (z-score),Gal6S(b1-4)GlcNAc6S,-0.128
same,glycan array binding signal (z-score),[23],-0.339
same,glycan array binding signal (z-score),GlcA(b1-3)GlcNAc,-0.217
same,glycan array binding signal (z-score),[24],-0.577
same,glycan array binding signal (z-score),[25],0.162
same,glycan array binding signal (z-score),[26],2.54
same,glycan array binding signal (z-score),[27],1.25
